Shown are actives, neighbours in structure and some others; about 10% of the full set was active somewhere.
JMJD2A Tudor = JMJD2A Tudor domain (human) inhibition. O75164. AlphaScreen JMJD2A-Tudor / H3K4me3 peptide binding. Potency, µM (top dose mostly 114 µM), actives largely listed as inhibitors. 390,000 compounds, 4.4% hits; also: nearly all actives have a fitted effect of over 50% in size
GLS inh = inhibitors of human glutaminase (GLS); 410,000 compounds, 0.21% hits; O94925; Potency, µM (doses to about 45.5 µM), hits mostly inhibitors; GLS enzymatic activity, qHTS titration
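Enzyme dispensed in phosphate buffer (45 mM, pH 8.2, 0.02% Tween-20), compounds pinned in, then 1 mM L-glutamine solution and the glutamate oxidase–HRP–Amplex Red mix added; fluorescence read immediately and again after 30 min at room temperature.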
G9a inh = G9a (human) methyltransferase inhibition; Q96KQ7; G9a H3K9 monomethylation, AlphaScreen, 2 h; Potency, µM (doses to about 102 µM), actives largely listed as inhibitors; 350,000 compounds, 8.8% hits; AID 504332; also: nearly all actives have a fitted effect of over 75% in size
Target sequence (Q96KQ7 913-1193 limits assumed): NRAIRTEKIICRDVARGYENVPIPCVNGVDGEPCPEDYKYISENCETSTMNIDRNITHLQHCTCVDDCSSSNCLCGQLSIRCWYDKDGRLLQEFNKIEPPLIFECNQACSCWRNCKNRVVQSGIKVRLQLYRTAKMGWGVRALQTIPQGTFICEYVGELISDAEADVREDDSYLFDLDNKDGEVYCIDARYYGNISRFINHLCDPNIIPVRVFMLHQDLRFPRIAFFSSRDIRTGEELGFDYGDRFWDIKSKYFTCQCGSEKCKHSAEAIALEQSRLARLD
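Compounds were preincubated with 20 nM G9a for 15 min, after which biotinylated H3K9 peptide (500 nM) and SAM (20 uM) started a 2 h room-temperature reaction. Monomethylated product was quantified by antibody-based AlphaScreen chemiluminescence.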
HP1b binding inh = inhibitors of HP1-beta chromodomain binding to methylated histone tails; P83916; AlphaScreen HP1-beta / biotin-H3K9me3 peptide binding; Potency, µM (doses to about 114 µM), actives largely listed as inhibitors; 390,000 compounds, 0.56% hits; AID 540317; also: nearly all actives have a fitted effect of over 70% in size
Target sequence (P83916 whole entry, looked up): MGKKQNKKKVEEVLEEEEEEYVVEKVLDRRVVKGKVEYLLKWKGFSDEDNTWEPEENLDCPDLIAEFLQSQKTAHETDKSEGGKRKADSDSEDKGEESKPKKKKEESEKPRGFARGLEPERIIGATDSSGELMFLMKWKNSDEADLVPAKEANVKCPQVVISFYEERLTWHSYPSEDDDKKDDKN
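HP1-beta protein (50 nM final) preincubated 30 min at room temperature with biotinylated H3(1-18)K9me3 peptide (50 nM) in PBS pH 7.4, 0.01% Tween-20, then compound added for 30 min. AlphaScreen streptavidin donor/nickel chelate acceptor beads (10 ug/mL final), 30 min dark, luminescence read.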
BAZ2B block = BAZ2B (human) inhibition; Q9UIF8; AlphaScreen BAZ2B-H3K14Ac peptide displacement; Potency, µM (highest dose often 114 µM), usual class: inhibitors; 360,000 compounds, 4.4% hits; AID 504333; also: nearly all actives have a fitted effect of over 60% in size
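In this displacement format the biotinylated H3(5-23) peptide acetylated at Lys14 serves as ligand at 50 nM, with BAZ2B at 50 nM in PBS pH 7.4 containing 0.01% Tween-20. Donor and acceptor beads are 10 ug/mL final.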
Of the large screens only hits and unclear results are named; the others gave an inactive call; ! = not confirmed by another sample. Calls follow the shape of the dose curve; as a rule, active = well fitted curve in the direction sought with a large enough effect; inconclusive = small, poorly fitted or top-dose-only effect, or another doubt; inactive = no such curve, though single readings can be large; an effect the other way counts as inactive or inconclusive.

CCOCCn1ccc2c(OCC(=O)Nc3ccc(OC(F)(F)F)cc3)cccc2c1=O	none
CCCC(NC(=O)c1c(C)noc1C)C12CC3CC(CC(C3)C1)C2 (stereo not drawn)	none
Cc1cnn(CCC(=O)NNC(=S)Nc2cccc(Cl)c2)c1	G9a inh 50µM
Cc1ccc(NC(=O)CCNCc2ccco2)cc1S(=O)(=O)N(C)C	JMJD2A Tudor 1.8µM, G9a inh 8.9µM, HP1b binding inh inconclusive, BAZ2B block 50µM
COc1ccccc1OCC(O)CN1CCN(CC(=O)Nc2c(C)cccc2C)CC1 (stereo not drawn)	JMJD2A Tudor 89µM!
O=S(=O)(c1ccc2ccccc2c1)N1CCN(c2nc(-c3ccccc3)nc3ccccc23)CC1	none (no result: GLS inh, G9a inh, BAZ2B block)
COc1cc(/C=N/NC(=O)c2ccccn2)cc2c1OCO2	JMJD2A Tudor inconclusive, BAZ2B block 50.1µM
Cc1c(/C=N/NC(=O)CNc2ccccc2)c2ccccn2c1C(=O)c1ccc(Cl)cc1	none
Cc1ccccc1NC(=S)NCCc1ccccc1	G9a inh inconclusive, BAZ2B block inconclusive
CCC(C)NC(=O)c1cc2n(n1)CCCN(Cc1ccc(C)cc1)C2=O (stereo not drawn)	none
COC(=O)C1=C[C@@H](C(=O)OC)C2C3=C(C(=O)[C@@]2(C)NC(=O)c2ccccc2)[C@H](C)[C@@H]2C(=O)N(C)C(=O)[C@@H]2[C@@H]3C1 (stereo partly drawn)	none (no result: GLS inh, G9a inh, BAZ2B block)
NS(=O)(=O)c1ccc(NC(=O)CN2C(=O)c3ccccc3C2=O)cc1	none
COc1cccc(OC)c1OCCN1CCCC1	none (no result: G9a inh)
O=C1C(C2=C(O)c3ccccc3C2=O)=Nc2ccccc21	JMJD2A Tudor 31.6µM, HP1b binding inh inconclusive, BAZ2B block 39.8µM (no result: G9a inh)
C=CCNC(=O)CSc1nnc(-c2cccs2)o1	none
CCCC(=Nc1ccccc1)C1=C(O)C(C(=O)OC)C(C)(C)CC1=O (stereo not drawn)	G9a inh inconclusive, BAZ2B block inconclusive
CCc1ccc(CNC(=O)CC2C(=O)NCCN2Cc2ccccc2F)nc1 (stereo not drawn)	G9a inh 79.4µM
CC(C)C1Cc2c(sc3c2c(=O)n(-c2ccccc2)c2n[nH]c(=S)n32)CO1 (stereo not drawn)	JMJD2A Tudor 20µM, G9a inh 1.26µM
CCc1nc(SCC(=O)NCc2ccco2)c2c(=O)n(C)c(=O)n(C)c2n1	G9a inh inconclusive
C/C(=N/NC(N)=S)c1ccc(Br)s1	G9a inh 15.8µM
CCOc1ccc(S(=O)(=O)N(C(=O)c2ccco2)c2cc3sc(=O)oc3c3ccccc23)cc1	JMJD2A Tudor inconclusive, G9a inh 1.4µM, HP1b binding inh inconclusive, BAZ2B block inconclusive
Cc1cc(C)c(S(=O)(=O)c2ccc(Cl)cc2)c(=O)[nH]1	none
CCCN(CCC)S(=O)(=O)c1ccc(NC(=O)Cc2cccs2)cc1	JMJD2A Tudor inconclusive, BAZ2B block inconclusive
CC(C)[C@@H]1NC(=O)c2cc([N+](=O)[O-])cc(F)c2NCCC[C@@H](C(N)=O)NC(=O)[C@H](CO)NC1=O	G9a inh 40µM, BAZ2B block inconclusive (no result: JMJD2A Tudor, GLS inh, HP1b binding inh)
COc1ccc(N2CC(C(=O)OCC(=O)c3ccc(C)cc3)CC2=O)cc1 (stereo not drawn)	none (no result: G9a inh)
Cc1csc(NC(=O)c2cccn2C)n1	BAZ2B block inconclusive
Cc1ccccc1-c1cnc(C(O)c2cc(Cl)cc(Cl)c2)[nH]1 (stereo not drawn)	none (no result: JMJD2A Tudor, G9a inh, HP1b binding inh, BAZ2B block)
CC(=O)NC(CC(=O)Nc1ccc(S(=O)(=O)N2CCCC2)cc1)c1ccccc1 (stereo not drawn)	G9a inh 28µM (no result: BAZ2B block)
COc1ccc2nc3cccc(OC)c3nc2c1	G9a inh 22µM, BAZ2B block inconclusive
C[C@H](CO)N1C[C@H](C)[C@H](CN(C)S(=O)(=O)c2ccc(Cl)cc2)OCc2ccccc2-c2c(n(C)c3ccccc23)C1=O	none (no result: JMJD2A Tudor, G9a inh, HP1b binding inh, BAZ2B block)
COC(=O)CC(NC(=S)NC(=O)c1ccccc1)c1ccc(Br)cc1 (stereo not drawn)	G9a inh 39.8µM
Cc1nc2ccc(NC(=O)NCCO)cc2s1	none
CN1CCN(CC(=O)N2c3ccccc3C(=O)Nc3cccnc32)CC1	G9a inh 29.9µM! (no result: JMJD2A Tudor, HP1b binding inh)
C=CCc1ccccc1OCC(O)CNC(C)C (stereo not drawn)	G9a inh inconclusive
O=C(c1ccc(NC(=S)NCc2ccco2)cc1)N1CCCCC1	G9a inh 50µM
Cc1ccc(S(=O)(=O)Cc2cc(F)c([N+](=O)[O-])cc2[N+](=O)[O-])cc1	G9a inh 50.1µM, BAZ2B block 56.2µM
COC(Cc1n[nH]c(=S)n1-c1ccccc1)OC	JMJD2A Tudor 18µM
O=[N+]([O-])c1ccc(Cl)c(S(=O)(=O)Nc2ccc(-c3ccc(N4CCCC4)nn3)cc2)c1	G9a inh 50µM
CC(N=Cc1cccc(O)c1O)c1ccccc1 (stereo not drawn)	JMJD2A Tudor 45µM, G9a inh 1.3µM, HP1b binding inh inconclusive, BAZ2B block 50µM
CC1(C)Cc2c(sc(NC(=O)c3ccco3)c2C(=O)O)CO1	none
Cc1ccc(/C=C2\CCCC3=C2NC(=S)NC3c2ccc(C)cc2)cc1 (stereo not drawn)	JMJD2A Tudor inconclusive, GLS inh inconclusive, G9a inh 8.91µM, BAZ2B block inconclusive
C/C(=N\NC(=O)c1cccc(S(=O)(=O)N2CCCC2)c1)c1cccs1	JMJD2A Tudor 56µM
Cc1cccc(N(Cc2ccccc2F)S(C)(=O)=O)c1	G9a inh inconclusive
COc1ccc(CN2C(=O)c3ccccc3NC2c2ccc(OC)c(COc3ccc(NC(C)=O)cc3)c2)cc1 (stereo not drawn)	none (no result: GLS inh, G9a inh, HP1b binding inh, BAZ2B block)
CCOC(=O)CSc1nsc(SCC(=O)OCC)c1C#N	none
CN(Cc1nccs1)C(=O)c1ccc(OC2CCN(Cc3ccccn3)CC2)cc1	none (no result: G9a inh)
Cc1cc(Cl)ccc1Oc1ncnc2oc(-c3ccccc3)cc12	JMJD2A Tudor inconclusive, BAZ2B block 79µM
O=C(NCCCn1ccnc1)C1CCCN(S(=O)(=O)c2ccc(F)cc2)C1 (stereo not drawn)	JMJD2A Tudor 13µM
S=c1c2c(nc3nc[nH]n13)CCC2	JMJD2A Tudor 6.3µM, BAZ2B block 45µM (no result: G9a inh)
CCCCC(CC)CN=C(N)NC(N)=NCCCCCCN=C(N)NC(N)=NCC(CC)CCCC (stereo not drawn)	JMJD2A Tudor 79µM, GLS inh 16µM
CCC(C)(C)n1nnnc1C(c1cc2ccc(C)cc2[nH]c1=O)N(Cc1cccnc1)Cc1ccco1 (stereo not drawn)	JMJD2A Tudor inconclusive, G9a inh 50.1µM, BAZ2B block inconclusive
Cn1c(-c2ccc(Br)o2)nc2ccccc21	none
CCCCc1c(O)n(-c2ccccc2)[nH]c1=O	G9a inh 11µM (no result: JMJD2A Tudor, GLS inh, HP1b binding inh, BAZ2B block)
CC(NCC1(N2CCOCC2)CCCCC1)C(=O)Nc1ccc(Cl)cc1Cl (stereo not drawn)	G9a inh 32µM, BAZ2B block 50µM
CCC(Oc1nc2ccccc2nc1-c1ccccc1NC(C)=O)C(=O)c1ccccc1 (stereo not drawn)	none (no result: G9a inh)
CCOC(=O)c1ccc(N2CC(O)=C(c3nc4ccccc4c(=O)[nH]3)C2=N)cc1	none
COc1ccc(/C(O)=C2/C(=O)C(=O)N(CCN3CCOCC3)C2c2cccnc2)cc1OC (stereo not drawn)	JMJD2A Tudor inconclusive, G9a inh inconclusive
